This note sets out measurements from PubChem BioAssay (NCATS).

Where “and” joins values, the source holds several entries; their conditions need not be identical. Identical values can stand only once. Records with an inconclusive call do not appear. A structure can be active in one record and inactive in another. Calls of active or inactive are those of the source. Calls come from the whole dose curve; as a rule, active = well fitted cell-killing curve with a large enough effect; inconclusive = small, poorly fitted or top-dose-only effect; inactive = flat fitted curve, though single readings scatter.
% is set by controls: 0 for no effect and ±100 for the full control effect.

The nature of the test: Cellular viability qHTS for adrenocortical cancer (ACC) cell line SW-13 (AID 1963989).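 For activity (max response): cells grown in serum-free medium with ITS supplement.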 Note: nearly all actives have a fitted effect of over 65% in size. To be noted: SW-13 ACC cells viability, CellTiter-Glo, 48 h; activity (max response): hits give low values. An excerpt:
PI: Naris Nilubol, MD Surgical Oncology Program, National Cancer Institute (NCI) National Institute of Health (NIH), Bethesda, Maryland Adrenocortical cancer (ACC) is a rare malignancy with poor survival outcomes and few treatment options. Currently, mitotane is the only FDA-approved therapy for ACC. Although adjuvant radiation therapy is rarely utilized, it has the potential to improve survival in select cases. Through a quantitative high-throughput drug screen (qHTS), we identified auranofin (AF), a thioredoxin reductase (TXNRD) inhibitor, as a promising candidate drug. This study aims to evaluate whether AF can enhance the efficacy of radiation therapy in the treatment of ACC. Two human ACC cell lines, SW-13 and NCI-H295R, were screened using the National Center for Advancing Translational Sciences (NCATS) Pharmaceutical Collection (NPC) and the Mechanism Interrogation PlatE (MIPE) library (~4,991 compounds). CellTiter-Glo (Cat # G7570, Promega, Madison, WI) was utilized to measure cell viability. Described herein are the results of the corresponding viability assay.
PROTOCOL TABLE (as described by Inglese J, Shamu CE and Guy RK. 2007) SEQUENCE No. (e.g., 1, 2, 3, etc.); […] (e.g., Cells, Incubation, Reagent, etc.); VALUE; DESCRIPTION. 1; Cells; 5 uL; white, solid-bottom, 1536-well tissue-culture treated plates. 2; Time; overnight culture at 37C with 5% CO2. 3; Compounds and control; 23 nL; Kalypsis pin tool (Wako USA) equipped with a 1536-well pin head to transfer to the assay plates. 4; Time; 48 hours; 37C with 5% CO2. 5; Reagent; 4 uL; CellTiter-Glo luminescent substrate mix. 6; Time; 20 min at room temperature. 7; Detection; Luminescence; ViewLux plate reader NOTES (numbers refer to Sequence numbers above) 1. SW13 cells were harvested from a T175 flask and resuspended in ITS-supplemented DMEM serum-free medium at a concentration of 300 000 cells/mL. Then 5 uL of resuspended cells were dispensed into each well of white, solid-bottom, 1536-well tissue-culture-treated plates using a multidrop combi dispenser. The plates were covered with stainless steel gasket lids. 2-3. The plates were cultured overnight at 37C with 5% CO2. Twenty-three nL of compounds (eight selected concentrations from the NPC / MIPE) or positive control (10 mM stock of bortezomib) in DMSO was transferred to each well of the assay plate using a pin tool (Kalypsys, San Diego, CA, USA). The final concentration of the compounds in the 5 uL assay volume ranged from 0.5 nM to 46 uM. 4-6. After 48 hours of incubation at 37C and 5% CO2, 4 uL of CellTilter-Glo luminescent substrate mix (Promega, Madison, WI, USA) was added to each well. Then the plates were incubated for 20 minutes at room temperature. 7. After incubation, luminescence was measured using a ViewLux plate reader (PerkinElmer, Waltham, MA, USA) with a clear filter was used to measure the number of metabolically competent cells. To determine compound activity in the qHTS assay, the titration-response data for each sample was plotted and modeled by a four-parameter logistic fit yielding IC50 and efficacy (maximal response) values. […] REFERENCES: Inglese J, Shamu CE and Guy RK, Reporting data from high throughput screening of small molecule libraries, Nature Chemical Biology, 2007, 3(8): 438-441. doi.org/10.1038/nchembio0807-438.
In general terms: Quantitative high-throughput screening tests each substance at several concentrations.
For `C=CC(=O)N1CC/C(=C\c2ccc(F)c([N+](=O)[O-])c2)C(=O)/C(=C/c2ccc(F)c([N+](=O)[O-])c2)C1`, the Potency was 0.794 µM (active).
Turning to `CCN[C@H]1C[C@H](C)S(=O)(=O)c2sc(S(N)(=O)=O)cc21`, the activity (max response) was 3.89% (inactive) and 5.72% (inactive).
On the same count and under the same terms, the same measure for `C#C[C@]1(O)CC[C@H]2[C@@H]3CCC4=Cc5oncc5C[C@]4(C)[C@H]3CC[C@@]21C`: 0.351% (inactive); for `C[C@H]1COc2c(N3CCN(C)CC3)c(F)cc3c(=O)c(C(=O)O)cn1c23`: 6.21% (inactive).
For `CC(/C=C/C(=O)NO)=C\[C@@H](C)C(=O)c1ccc(N(C)C)cc1`, the Potency was 6.31 µM (active).
Take `CC1(C)OC[C@@H](COC(=O)CCc2ccc(OC[C@@H](O)CNCCNC(=O)N3CCOCC3)cc2)O1`: the activity (max response) is -0.309% (inactive).
Still for that read-out and setting: the same measure for `COc1ccc2cc(OCC3(C(=O)O)CN(C(=O)c4ccc(F)cc4)C3)ccc2c1`: -4.74% (inactive).
The same measure, in the same setting: in the case of `O=C(O)Cc1sc(-c2ccccc2)nc1-c1ccc(Cl)cc1` it was 0.388% (inactive).
With `c1cc(N[C@@H]2CCNC2)nc(-c2cnc3ccc(-c4cn[nH]c4)cn23)c1`, the Potency is 3.98 µM (active).
For `Cc1ccc(NS(=O)(=O)c2ccc3c(c2)C2C=CCC2C(c2ccc(C(=O)O)cc2)N3)cc1C` (stereo not given), the activity (max response) is -1.16% (inactive).
On to `Cc1nnc(C(=O)NC(C)(C)c2nc(C(=O)NCc3ccc(F)cc3)c(O)c(=O)n2C)o1`, for which the activity (max response) was 8% (inactive) and 11.5% (inactive).
As for `NC(N)=NCCN1CCCCCCC1`, the activity (max response) was 5.33% (inactive).
Still for that read-out and setting: the same measure for `CC(=O)Oc1cccc2c1C(=O)c1c(OC(C)=O)cc(C(=O)O)cc1C2=O`: -7.7% (inactive); for `O=C1NC(=O)[C@@]2(CCOc3ccc(F)cc32)N1`: 3.16% (inactive).
Still for that read-out and setting: in the case of `CC(=O)OCC(CCn1cnc2cnc(N)nc21)COC(C)=O` it was 5.15% (inactive) and -10.4% (inactive); in that of `CNC(=O)c1ccc(N2C(=S)N(c3cnc(C#N)c(C(F)(F)F)c3)C(=O)C23CCC3)cc1F`, 4.43% (inactive).
With `CC(C)(Cc1c[nH]c2ccccc12)NCC(O)COc1ccccc1C#N` (stereo not given), the activity (max response) was -3.72% (inactive).
Turning to `O=c1cc(O)c(Cl)c[nH]1`, the activity (max response) is 20.2% (inactive).
Same read-out and setting: the same measure for `CCOC(=O)C(=O)c1csc(NC=O)n1`: 8.44% (inactive).
Turning to `C=CCNC1=C2CC(C)CC(OC)C(O)C(C)/C=C(\C)C(OC(N)=O)C(OC)/C=C/C=C(\C)C(=O)NC(=CC1=O)C2=O` (stereo not given), the Potency was 3.16 µM (active).
Turning to `O=C(O)CCCc1ccccc1`, the activity (max response) was 16.4% (inactive).
The same measure, in the same setting: in the case of `CCN(CC)C(C)CN1c2ccccc2Sc2ccccc21` (stereo not given) it was 16.5% (inactive); in that of `CCCOc1ccn2c(C(C)=O)cc(-c3ccccc3S(C)(=O)=O)c2c1`, 0.517% (inactive); in that of `COc1c(C)c2c(c(O)c1C/C=C(\C)CCC(=O)O)C(=O)OC2`, -49% (inactive).
For `Cc1c(NC(C)C)c(=O)n(-c2ccccc2)n1C`, the activity (max response) was 8.03% (inactive).
`C=CCN1C[C@H](C(=O)N(CCCN(C)C)C(=O)NCC)CC2c3cccc4[nH]cc(c34)C[C@H]21` (stereo not given in full): the activity (max response) is -6.18% (inactive).
With `COc1cc([C@@H]2c3cc4c(cc3[C@@H](O[C@@H]3O[C@@H]5CO[C@@H](C)O[C@@H]5[C@H](O)[C@@H]3O)[C@H]3COC(=O)[C@H]23)OCO4)cc(OC)c1O`, the Potency was 11.2 µM (active).
In the case of `CN(C)C/C=C/C(=O)Nc1cc2c(Nc3ccc(F)c(Cl)c3)ncnc2cc1O[C@H]1CCOC1`, the Potency was 0.891 µM (active).
With `CC(=O)O[C@]1(C(C)=O)CC[C@H]2[C@@H]3C[C@H](C)C4=CC(=O)CC[C@]4(C)[C@H]3CC[C@@]21C`, the activity (max response) is -20.8% (inactive).
On to `C/C(=N\O)c1ccc(OCC(=O)N2CCCCC2)cc1`, for which the activity (max response) was -4.8% (inactive).
Still for that read-out and setting: the same measure for `CC(C)(C)NCC(O)c1ccc(O)c(CO)c1` (stereo not given): 0.289% (inactive) and -0.385% (inactive); for `Cc1c(F)cc(C(=O)NC2CC2)cc1-c1ccc(C(=O)NCC(C)(C)C)cn1`: 1.4% (inactive).
Still for that read-out and setting: the same measure for `Cn1c(-c2ccccc2C(F)(F)F)nnc1C12CCC(c3noc(C4CC(F)(F)C4)n3)(CC1)CC2`: -6.22% (inactive).
As to `CN1CCN(Cc2ccc(Nc3ncc(Cl)c(Nc4ccccc4S(=O)(=O)N(C)C)n3)cc2)CC1`, the Potency was 0.75 µM (active).
Still for that read-out and setting: in the case of `CC[C@@]1(O)C(=O)OCc2c1cc1n(c2=O)Cc2c-1nc1cc(F)c(C)c3c1c2[C@@H](N)CC3` it was 0.794 µM (active).
For the molecule `CN(C)C(=O)Oc1ccc[n+](C)c1`, the activity (max response) is 13.3% (inactive).
The same measure, in the same setting: in the case of `CC(C)c1cc2c(cc1S(=O)(=O)O)[C@@]1(C)CCC[C@@](C)(C(=O)O)[C@@H]1CC2` it was 15.8% (inactive); in that of `CC(C)NCC(O)c1ccc2ccccc2c1` (stereo not given), 8.99% (inactive).
On to `OCCN(CCO)c1nc(N2CCCCC2)c2nc(N(CCO)CCO)nc(N3CCCCC3)c2n1`, for which the Potency is 5.17 µM (active) and the activity (max response) was -9.57% (inactive).
